# 14-3-3 Bad inh: disrupts binding of bovine 14-3-3 zeta to phospho-Bad peptide. P63103. TR-FRET 14-3-3zeta/Dy647-pBad peptide displacement, 1 h. inhibition, % at 21.7 µM. 220,000 compounds, 0.71% hits;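 active = inhibition above about 70%, limit read from the data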
# MLLE-PAM2 inh: inhibitors of microRNA-mediated deadenylation, human PABP1 MLLE binding; inhibition, % at 20 µM; 360,000 compounds, 0.36% hits; GST-MLLE / FITC-PAM2 fluorescence polarization; in the data active = inhibition above about 35%, passing the limit was not always enough
# PABP FP inh: PABP-poly(A) binding inhibition; PABP-poly(A) RNA binding, fluorescence polarization; 290,000 compounds, 1% hits; AID 2014; calls only at 35 µM;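 also: calls also rest on retests at 20 µM and on dose response follow-up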
# eIF4H FP inh: inhibitors of RNA binding by human eIF4H | 290,000 compounds, 0.94% hits | inhibition, % at 35 µM | Q15056 | eIF4H fluorescence polarization binding assay;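 also: calls also rest on retests at 20 µM and on dose response follow-up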
# eIF4E-4G inh: eIF4E/eIF4G interaction inhibition in translation initiation. P63073+Q04637. TR-FRET eIF4E-eIF4GI(517-606) binding, 2 h. inhibition, % at 21.7 µM. 220,000 compounds, 0.37% hits. AID 782;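 active = inhibition above about 30%, limit read from the data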
# Target sequence (P63073 whole entry, looked up): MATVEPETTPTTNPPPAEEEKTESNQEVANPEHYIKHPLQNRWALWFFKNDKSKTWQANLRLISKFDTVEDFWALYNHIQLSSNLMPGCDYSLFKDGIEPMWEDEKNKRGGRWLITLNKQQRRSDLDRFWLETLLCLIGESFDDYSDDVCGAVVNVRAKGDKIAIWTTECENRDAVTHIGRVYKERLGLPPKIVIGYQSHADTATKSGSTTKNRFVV
# Target sequence (Q04637 whole entry, looked up): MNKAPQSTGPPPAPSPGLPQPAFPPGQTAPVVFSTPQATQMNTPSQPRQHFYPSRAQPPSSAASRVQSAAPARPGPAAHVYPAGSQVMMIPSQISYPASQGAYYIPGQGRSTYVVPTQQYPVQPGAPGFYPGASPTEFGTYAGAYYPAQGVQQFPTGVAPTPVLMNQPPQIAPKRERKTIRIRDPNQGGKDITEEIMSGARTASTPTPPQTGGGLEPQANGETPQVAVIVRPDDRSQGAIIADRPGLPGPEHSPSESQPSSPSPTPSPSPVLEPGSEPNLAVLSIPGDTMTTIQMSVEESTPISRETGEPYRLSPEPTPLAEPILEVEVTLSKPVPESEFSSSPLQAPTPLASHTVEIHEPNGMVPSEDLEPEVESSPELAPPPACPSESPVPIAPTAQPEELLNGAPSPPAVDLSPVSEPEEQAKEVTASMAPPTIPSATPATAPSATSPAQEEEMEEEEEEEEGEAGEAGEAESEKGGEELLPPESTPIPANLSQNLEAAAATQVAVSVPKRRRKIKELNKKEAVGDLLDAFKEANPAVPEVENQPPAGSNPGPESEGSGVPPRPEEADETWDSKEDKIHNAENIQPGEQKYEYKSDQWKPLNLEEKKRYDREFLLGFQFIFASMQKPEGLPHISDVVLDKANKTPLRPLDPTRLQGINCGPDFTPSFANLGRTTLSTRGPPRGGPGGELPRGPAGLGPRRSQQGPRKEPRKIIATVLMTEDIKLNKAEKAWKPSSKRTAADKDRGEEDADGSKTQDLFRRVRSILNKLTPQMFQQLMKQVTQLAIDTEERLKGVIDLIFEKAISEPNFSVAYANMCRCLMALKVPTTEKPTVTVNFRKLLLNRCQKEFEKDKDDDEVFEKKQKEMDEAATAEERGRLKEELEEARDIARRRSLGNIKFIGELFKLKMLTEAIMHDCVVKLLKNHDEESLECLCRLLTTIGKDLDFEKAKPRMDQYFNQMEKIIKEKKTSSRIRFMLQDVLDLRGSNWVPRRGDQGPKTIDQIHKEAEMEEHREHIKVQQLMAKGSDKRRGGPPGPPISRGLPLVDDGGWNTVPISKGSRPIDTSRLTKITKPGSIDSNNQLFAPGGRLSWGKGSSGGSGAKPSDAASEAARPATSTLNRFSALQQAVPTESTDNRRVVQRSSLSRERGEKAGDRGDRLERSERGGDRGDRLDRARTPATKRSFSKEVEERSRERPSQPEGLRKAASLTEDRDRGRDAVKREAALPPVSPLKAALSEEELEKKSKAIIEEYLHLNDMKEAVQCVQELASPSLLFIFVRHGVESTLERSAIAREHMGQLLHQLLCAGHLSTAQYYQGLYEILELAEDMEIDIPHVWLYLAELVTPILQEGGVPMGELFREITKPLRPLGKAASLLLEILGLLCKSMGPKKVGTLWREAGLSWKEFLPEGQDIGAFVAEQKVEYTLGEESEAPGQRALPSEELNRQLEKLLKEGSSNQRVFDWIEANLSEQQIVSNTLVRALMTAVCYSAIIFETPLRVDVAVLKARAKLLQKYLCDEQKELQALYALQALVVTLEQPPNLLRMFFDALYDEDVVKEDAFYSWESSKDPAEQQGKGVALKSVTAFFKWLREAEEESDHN
# Numbers stand for hits; - = inactive; ? = inconclusive; . = not tested or not shown; + = active, no number; [ ] = remark or other dose. This is a sample that favours compounds with a hit; in the whole collection about 1.9% have one here. Unless noted, no rule for the calls is given here.
SMILES,14-3-3 Bad inh,MLLE-PAM2 inh,PABP FP inh,eIF4H FP inh,eIF4E-4G inh
O=C(NCc1ccccc1)C(c1ccco1)N(C(=O)c1csnn1)C1CC1 (centres undefined),.,-,-,-,.
Cc1cccc(C)c1NC(=S)Nc1ccc(Cl)c(Cl)c1,-,45,-,-,-
Cc1cc(C)n(CC(=O)NNC(=O)CCCOc2ccc(Cl)cc2C)n1,.,-,-,-,.
Nc1cc(N)c(OCC(F)(F)F)cc1OCC(F)(F)F,-,-,+,106,-
CCOc1ccc(-c2nc(=S)[nH][nH]2)cc1,-,-,-,-,52
COc1ccc(CN2CCN(C(=O)CC(C)C)CC2)cc1OC,74,-,-,-,-
CCc1ccc(NC(=O)c2ccc3c(c2)C(=O)N(Cc2ccco2)C3=O)cc1,-,-,+,57,-
COCCn1c(SCC(=O)NC2CCCCC2)nc2c(c1=O)SCC2,.,-,-,-,.
Cc1ccc2c(c1)N(CC(=O)N1CCCC1)C(=O)c1cccnc1O2,.,-,.,.,.
CC(=O)Nc1cccc(/C(C)=N/NC(=O)c2ccc(O)cc2)c1,-,-,-,+,-
COc1cc2ccccc2cc1C(=O)NC(=S)Nc1cccc(C(=O)O)c1,-,40,-,-,-
CC(C)(CCC(=S)N1CCOCC1)C1CCCCC1,.,42,-,-,.
COCCCNc1nc2c(c(=O)n(Cc3ccc(F)cc3)c(=O)n2C)n1C,.,-,-,-,.
CC(=O)Nc1ccc(SC[C@H](Cc2ccccc2)N2CC[C@@H](O)CCC2=O)cc1,.,41,.,.,.
NC(=O)CSCc1nc2ccccc2s1,-,-,+,55,-
CCN(c1ccccc1)S(=O)(=O)c1ccc(N2CCN(c3ccc(O)cc3)CC2)nc1,.,-,.,.,.
COc1cc(CNc2ccc(O)cc2)cc(Br)c1OCc1ccccc1F,-,-,-,-,-
C1CCN(Cc2nnnn2CC2CCCO2)CC1 (centres undefined),-,-,-,-,-
O=C(Nc1ccc2c(c1)nc1n2CCN(C2CCCCC2)C1)c1ccco1,-,-,-,94,-
O=C(O)c1ccc(-c2ccc(/C=C3\NC(=O)N(Cc4ccc(Cl)cc4)C3=O)o2)cc1,-,-,+,73,33
Cc1[nH]c2ccc(C(=O)NC3CCC(C)CC3)cc2c1C (centres undefined),.,-,-,-,.
COc1ccc(NC(=O)c2cc(-c3cc(Cl)ccc3C)n[nH]2)cn1,.,-,.,.,.
CCN(C(=O)CN1CCCc2cc(C)ccc21)c1c(N)n(Cc2ccccc2)c(=O)[nH]c1=O,.,-,.,.,.
O=C(CNc1ccc2ccccc2c1)N/N=C/c1ccc(OC(=O)/C=C/c2ccco2)cc1,-,-,+,71,-
CCn1c(SCC(=O)NC(=O)NCc2ccco2)nc2sc(C)c(C)c2c1=O,-,-,+,81.7,-
SMILES,14-3-3 Bad inh,MLLE-PAM2 inh,PABP FP inh,eIF4H FP inh,eIF4E-4G inh
CC1(C(O)(C#CC[N+]2(C)CCCCC2)c2ccccc2)CCCC1 (centres undefined),-,-,+,-,-
CCOc1ccccc1CNC(=O)c1cc2occc2n1C,-,-,+,?,-
CCOC(=O)c1ccc(N2C(=O)CC(Sc3ncccn3)C2=O)cc1 (centres undefined),.,41.1,-,-,.
CCC(=O)/C=C1/Sc2ccc(OC)cc2N1CCO,-,45,-,-,-
CCCNC(=O)C1(C)CCCN(Cc2ccc(-c3ccccc3)cc2)C1 (centres undefined),.,-,.,.,.
Cc1cccc(-c2nc(=S)c3c(o2)CCCC3)c1,-,45.2,-,-,-
CN(C(=O)CN1C(=O)/C(=C/c2ccccc2Cl)SC1=S)C1CCS(=O)(=O)C1 (centres undefined),.,41,-,-,.
Cc1cc(C)cc(NC(=S)Nc2ccc(Cl)c(Cl)c2)c1,-,43,-,-,-
CCCCCNC(=O)Cn1c(=O)c2c(ncn2CC(C)C)n(Cc2ccccc2)c1=O,.,-,-,-,.
CC[C@@]1(O)C(=O)OCc2c1cc1n(c2=O)Cc2cc3c(N)cccc3nc2-1,-,-,+,92,-
Cc1ccccc1C(=O)NNC(=O)CSc1nc(-c2ccccc2)cc(=O)[nH]1,-,-,-,-,-
COc1cc(/C=N/NC(=O)c2ccncc2)c([N+](=O)[O-])cc1OC,.,-,-,-,.
O=C1C=CC(=O)c2c(O)c(N3CCN(CCOCCO)CC3)c(Br)c(O)c21,.,94,.,.,.
Cc1ccccc1OCC(=O)Nn1c(COc2ccccc2)nc2ccccc2c1=O,-,-,-,-,-
CN1CCc2c(sc(NC(=O)c3cc4cc([N+](=O)[O-])ccc4s3)c2C(N)=O)C1,72,.,-,-,-
COc1cc(Br)cc(CN2CCN(C/C=C/c3ccccc3)CC2)c1O,-,-,-,-,-
COc1ccc(OC)c(C2Nc3c(Cl)ccc(C(=O)O)c3C3C=CCC32)c1 (centres undefined),-,-,-,71,-
CCCCC1=CC2=CC(=O)C(C)(OC(=O)CC)C(=O)C2=CN1Cc1ccccc1 (centres undefined),-,-,-,-,-
COC(=O)N/N=C/c1cc(N=Nc2ccccc2Cl)ccc1O,-,-,-,-,-
COc1cccc(NC(=S)N(CCCN2CCCC2)Cc2ccco2)c1,-,-,-,+,-
CC(C)Oc1ccc(F)cc1-c1cc(C(=O)Nc2ccc(C(C)(C)C)cc2)[nH]n1,.,-,.,.,.
O=C(CNCC1CCCO1)Nc1ccccc1N1CCCCCC1 (centres undefined),82.2,-,-,-,-
O=C(COC(=O)c1ccc[n+]([O-])c1)Nc1ccc(Cl)cc1[N+](=O)[O-],.,-,.,.,.
C=CCNc1nc(C(=O)OCC(=O)Nc2c(Cl)cccc2C(F)(F)F)cs1,.,-,.,.,.
COc1ccccc1N(CC(=O)N1CCCCC1C)S(=O)(=O)c1ccc(Cl)cc1 (centres undefined),.,-,.,.,.
SMILES,14-3-3 Bad inh,MLLE-PAM2 inh,PABP FP inh,eIF4H FP inh,eIF4E-4G inh
O=C(CCc1nnc2ccc(NCc3ccco3)nn12)Nc1ccccn1,.,-,-,88,.
CCN(C(=O)CSc1n[nH]c(-c2ccc(OC)cc2)n1)c1c(N)n(Cc2ccccc2)c(=O)[nH]c1=O,.,-,.,.,.
N#C/C(=C\c1cn(CC(=O)N2CCCCC2)c2ccccc12)C(=O)NCc1ccc2c(c1)OCO2,-,-,+,62,-
O=S(=O)(Nc1ccc(O)c(NS(=O)(=O)c2ccccc2)c1)c1ccccc1,.,-,-,-,.
CCN1C(=O)[C@@H]2[C@@H]3CN(S(=O)(=O)c4ccc(C)cc4)[C@@H](c4ccccc4)[C@@H]3C(=O)C[C@@H]2C1=O,.,-,.,.,.
O=C(CNc1cccc2ccccc12)N/N=C/c1ccc(OC(=O)/C=C/c2ccco2)cc1,-,-,-,?,-
CCOc1ccc(N)c(SSc2cc(OCC)ccc2N)c1,.,-,-,-,.
COc1ccc(C(=O)Nc2ccnn2C2CCN(C(=O)c3cnsn3)CC2)cc1,.,-,-,-,.
Cc1ccc(C(=O)O)cc1-c1ccc(/C=C2/NC(=O)N(c3ccccc3)C2=O)o1,-,-,+,79,-
COc1ccc(C2CC(c3cccs3)=Nc3ccccc3S2)cc1 (centres undefined),-,51,-,-,-

# Bioassay records from PubChem.
